According to PubChem BioAssay AID1159580 (chemical genetic matrix, 2015):
The campaign covered roughly 5,500 compounds. About 2,000 (36%) were called active. About 18% were inconclusive and are not listed. No stated cut-off is given here; in the data, active means normalized growth mostly below about 0.91 (no sharp cut-off); inconclusive means no clear call, values can overlap the other calls; inactive means mostly above about 0.92. This is one part of the list.

Test: chemical genetic growth profiling, strain panel (AID 1159580);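 further: tested at 20 µM; growth read once vehicle control cultures reached saturation at 30 °C; 1 = growth at the plate median or of vehicle wells; lower values mean less growth of the strain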
Conditions: S. cerevisiae deletion strains, growth OD

Measured: normalized growth

FC(F)(F)C(Cl)Br (configuration not stated)
inactive: locus YAL021C, strain ccr4, hits give low values 1.02 | locus YAL026C, strain drs2, hits give low values 1.03 | locus YAL030W, strain snc1, hits give low values 1.02 | locus YBL061C, strain skt5, hits give low values 1.02 | locus YBR009C, strain hhf1, hits give low values 1.04 | locus YBR023C, strain chs3, hits give low values 1.03 | locus YBR171W, strain sec66, hits give low values 1.05 | locus YBR231C, strain swc5, hits give low values 1.03 | locus YBR279W, strain paf1, hits give low values 1.03 | locus YCL011C, strain gbp2, hits give low values 1.03 | locus YCL016C, strain dcc1, hits give low values 1.02 | locus YCL061C, strain MRC1, hits give low values 1.02 | locus YCL069W, strain vba3, hits give low values 1.02 | locus YCR088W, strain abp1, hits give low values 1.02 | locus YDL005C, strain med2, hits give low values 1.03 | locus YDL040C, strain nat1, hits give low values 1.02 | locus YDR001C, strain nth1, hits give low values 1.01 | locus YDR069C, strain doa4, hits give low values 1.02 | locus YDR137W, strain rgp1, hits give low values 1.07 | locus YDR159W, strain sac3, hits give low values 1.04 | locus YDR195W, strain ref2 1.05 | locus YDR297W, strain sur2, hits give low values 1.01 | locus YDR334W, strain swr1, hits give low values 1.02 | locus YDR335W, strain msn5, hits give low values 1.02 | locus YDR392W, strain spt3, hits give low values 1.01 | locus YEL003W, strain gim4, hits give low values 1.02 | locus YEL037C, strain rad23, hits give low values 0.997 | locus YEL061C, strain CIN8 (second series), hits give low values 1.02 | locus YER015W, strain faa2, hits give low values 1.02 | locus YER016W, strain bim1, hits give low values 1.04 | locus YER111C, strain swi4, hits give low values 1.03 | locus YER155C, strain BEM2 (second series), hits give low values 1.02 | locus YFR010W, strain ubp6, hits give low values 1.03 | locus YGL167C, strain pmr1, hits give low values 1.04 | locus YGL173C, strain kem1, hits give low values 1.02 | locus YGL227W, strain vid30, hits give low values 1.04 | locus YGL240W, strain doc1, hits give low values 1.02 | locus YGL253W, strain hxk2, hits give low values 1.02 | locus YHR013C, strain ard1, hits give low values 1.02 | locus YHR027C, strain rpn1, hits give low values 1.03 | locus YHR142W, strain chs7, hits give low values 1.03 | locus YJL092W, strain hpr5, hits give low values 1.01 | locus YJL095W, strain BCK1 (second series), hits give low values 1.01 | locus YJL115W, strain asf1, hits give low values 1.01 | locus YJL129C, strain trk1, hits give low values 1.06 | locus YJL154C, strain vps35, hits give low values 1.02 | locus YJL164C, strain tpk1, hits give low values 1.02 | locus YJL166W, strain qcr8, hits give low values 1.03 | locus YJL187C, strain SWE1, hits give low values 1.03 | locus YKL160W, strain elf1, hits give low values 1.02 | locus YKR026C, strain gcn3, hits give low values 1 | locus YKR091W, strain srl3, hits give low values 1.02 | locus YLL001W, strain dnm1, hits give low values 1.01 | locus YLL026W, hits give low values 1.02 | locus YLL041C, strain sdh2, hits give low values 1.02 | locus YLR027C, strain aat2, hits give low values 1.02 | locus YLR221C, strain rsa3, hits give low values 1.02 | locus YLR258W, strain gsy2, hits give low values 1.02 | locus YLR262C, strain YPT6 (second series), hits give low values 1.04 | locus YLR320W, strain mms22, hits give low values 1.03 | locus YLR342W, strain FKS1, hits give low values 1.02 | locus YLR357W, strain rsc2, hits give low values 1.07 | locus YLR370C, strain arc18, hits give low values 1.03 | locus YLR384C, strain iki3, hits give low values 1.02 | locus YML120C, strain ndi1, hits give low values 1.03 | locus YMR058W, strain fet3, hits give low values 1.02 | locus YMR125W, strain sto1, hits give low values 1.02 | locus YMR129W, hits give low values 1.03 | locus YMR205C, strain PFK2, hits give low values 1.03 | locus YMR231W, strain pep5, hits give low values 1.02 | locus YNL071W, strain lat1, hits give low values 1.03 | locus YNL209W, strain ssb2, hits give low values 1.02 | locus YNL248C, strain rpa49, hits give low values 1.03 | locus YNL322C, strain KRE1 (second series), hits give low values 1.02 | locus YNR049C, strain mso1, hits give low values 1.02 | locus YOR001W, strain rrp6, hits give low values 1.04 | locus YOR070C, strain gyp1, hits give low values 1.01 | locus YOR080W, strain dia2, hits give low values 1.02 | locus YOR083W, strain WHI5, hits give low values 1.01 | locus YOR106W, strain vam3, hits give low values 1.04 | locus YOR265W, strain rbl2, hits give low values 1.03 | locus YOR270C, strain vph1, hits give low values 1.08 | locus YOR290C, strain snf2, hits give low values 1.04 | locus YPL051W, strain arl3, hits give low values 1.04 | locus YPL078C, strain atp4, hits give low values 1.02 | locus YPL106C, strain sse1, hits give low values 1.02 | locus YPL240C, strain hsp82, hits give low values 1.02
